Results from PubChem BioAssay (NCI).
This is part of a sample that, as a whole, favours compounds with a hit. Of some 83,000 tested, about 20% had one in any assay.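 Note: values are percent growth. 100 is the growth of untreated cells, values between 100 and 0 indicate rising inhibition; between -100 and 0 indicates cell death.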 Unmarked numbers belong to inactive results. The source made the active and inactive calls. Rule for the calls: active = growth percent below 10; inactive = the rest.

Legend:
Experiment in all cases: NCI-60 one-dose screen, 48 h (100 = growth as untreated, 0 = no growth, -100 = all killed)
Details in all cases: 10 µM unless noted
SK-MEL-2 melanoma = system: SK-MEL-2 melanoma
EKVX NSCLC = system: EKVX NSCLC
SN12C renal = system: SN12C renal
UO-31 renal = system: UO-31 renal
TK-10 renal = system: TK-10 renal
ACHN renal = system: ACHN renal
A498 renal = system: A498 renal
CCRF-CEM leukemia = system: CCRF-CEM leukemia
MOLT-4 leukemia = system: MOLT-4 leukemia
SR leukemia = system: SR leukemia

| Compound | growth (SK-MEL-2 melanoma) | growth (EKVX NSCLC) | growth (SN12C renal) | growth (UO-31 renal) | growth (TK-10 renal) | growth (ACHN renal) | growth (A498 renal) | growth (CCRF-CEM leukemia) | growth (MOLT-4 leukemia) | growth (SR leukemia) |
| --- | --- | --- | --- | --- | --- | --- | --- | --- | --- | --- |
| CO[C@@]12C=C[C@@]34CCC(=O)N3c3ccccc3[C@@H](O1)C4C2 | 101% | 98.8% | 95.5% | 81.4% | 95.1% | 98.6% | 109% | 90.1% | 95.9% | 96.9% |
| CNC(=O)c1cc(Oc2ccc3c(c2)sc2nc(-c4ccc(NC(C)=O)cc4)cn23)ccn1 | 45.2% | 54.7% | 52% | 43.9% | 61.4% | 52% | -6.27% (active) | 78.8% | 72.7% | 25.7% |
| C/C(=N\NC(=O)c1ccncc1)c1ccc(N)cc1 | 105% | 101% | 97.1% | 89.5% | 103% | 109% | 90.6% | 92% | 92.4% | 85.8% |
| CCCn1c(N)c(C(N)=O)sc1=S | 93.3% | 116% | 93.8% | 79.2% | 130% | 93.9% | 98.5% | 108% | 97% | 66.6% |
| Cc1ccc(C2CC(c3ccc(Nc4nc(NCCO)nc(NCCO)n4)cc3)=NN2c2ccc(Cl)cc2)cc1 (stereo not given) | 70.6% | 65.7% | 82.4% | 62.3% | 82.6% | 52.2% | 86.1% | 31.8% | 32.3% | 26.2% |
| COc1ccc2[nH]c(=O)c(/C=C/C(=O)/C=C/c3ccc(O)c(OC)c3)cc2c1 | 78.3% | 59.4% | 4.69% (active) | -70.8% (active) | 61.1% | 49.9% | 89.7% | 3.63% (active) | 21% | 1.27% (active) |
| CN1CCN(S(=O)(=O)O[C@@H]2C(=O)N(c3cc4c5ccccc5ccc4c4ccccc34)[C@H]2c2ccc(F)cn2)CC1 | 92.8% | 85% | 92.2% | 66.6% | 94.6% | 92.1% | 80.4% | 74.8% | 66.6% | 52.5% |
| O=c1c2ccccc2oc2ccc(OCCCCCN3CCCCCC3)cc12 | 99.4% | 90.4% | 69.4% | 68.1% | 72.2% | 103% | 82.7% | 82.5% | 46.7% | 46.9% |
| COC1=CC2C=C(C3N(c4ccccc4)NC(=O)[C@@H]4CCCN34)C(=O)NC2C=C1 (stereo not given in full) | 97.9% | 96.7% | 107% | 86.9% | 100% | 102% | 95.9% | 113% | 124% | 105% |
| C=CCn1c(SCC(=O)Nc2ccc(C(=O)/C=C/c3cc(OC)c(OC)c(OC)c3)cc2)nnc1-c1ccccc1 | 101% | 95.8% | 93.1% | 78.3% | 108% | 103% | 87.5% | 57.1% | 76.9% | 32.5% |
| C#C[C@@]1(O)[C@@H](CO)O[C@@H](n2cc(Cl)c3c(N)ncnc32)[C@@H]1O | -20.6% (active) | -32.4% (active) | 1.7% (active) | -60.1% (active) | -3.3% (active) | -12.5% (active) | -68.8% (active) | 5.93% (active) | 1.07% (active) | 0.983% (active) |
| CN(C)C(CNc1oc(-c2cccc3ccccc23)nc1C#N)c1ccco1 (stereo not given) | 95.9% | 85.1% | 103% | 87.7% | 109% | 90.6% | 107% | 79.5% | 70.5% | 69.5% |
| COc1ccc2c(c1)/C(=C1\S/C(=N/c3nnc(C)s3)NC1=O)C(=O)N2Cc1ccc(Cl)cc1 | 43.4% | 38.8% | 51.6% | 57.7% | 58.4% | 55.3% | -4.96% (active) | 31.7% | 24.6% | 55.7% |
| O=C(CCCCCCCCC(=O)Nc1cccc(C2=NCCN2)c1)Nc1cccc(C2=NCCN2)c1 | 99.8% | 105% | 81.6% | 96.3% | 92.4% | 112% | 93.5% | 98% | 89.4% | 65.5% |
| NCCN1CCNCC1 | 111% | 114% | 92% | 90.7% | 106% | 106% | 92.9% | 97% | 102% | 99.7% |
| CCOC(=O)c1c(C)nc2c(c1N)/C(=C/c1ccc[nH]1)C(=O)N2Cc1ccc(C(F)(F)F)cc1 | 75.5% | 53.7% | 49.4% | 35.4% | 49.3% | 26.1% | 57.5% | 75% | 78.4% | 62.5% |
| Nc1c(C(=O)c2ccccc2)sc2nc(-c3cc4ccccc4o3)cc(-c3ccc(Cl)cc3)c12 | 84.1% | 103% | 165% | 79.1% | 137% | 82.9% | 199% | 105% | 101% | 108% |
| Cn1c2ccccc2c2c(OC(=O)c3ccccc3)c3c(nc21)-c1ccccc1C3 | 81.1% | 86% | 98.1% | 79.9% | 124% | 97.1% | 119% | 98.8% | 96.3% | 91.7% |
| c1ccc(-c2cn3ccnc3c(-c3ccc4c(c3)ncn4C3CCCCC3)n2)cc1 | 106% | 97.5% | 95.2% | 79.1% | 106% | 104% | 106% | 88.3% | 60.3% | 55.4% |
| CCCn1c2cc(OCc3cn(-c4ccc(Br)cc4)nn3)ccc2c2ccnc(C)c21 | 70.6% | 82.7% | 17.5% | 23.4% | 85.9% | 17.4% | 77.8% | 13.1% | 45.6% | -15.2% (active) |
| COc1ccc([C@H]2[C@@H](F)C(=O)N2c2cc(OC)c(OC)c(OC)c2)cc1F | 58.8% | 72.2% | 33.3% | 43.2% | 64.4% | 32.7% | -5.5% (active) | 13.2% | 19.7% | 13.3% |

| Compound | growth (SK-MEL-2 melanoma) | growth (EKVX NSCLC) | growth (SN12C renal) | growth (UO-31 renal) | growth (TK-10 renal) | growth (ACHN renal) | growth (A498 renal) | growth (CCRF-CEM leukemia) | growth (MOLT-4 leukemia) | growth (SR leukemia) |
| --- | --- | --- | --- | --- | --- | --- | --- | --- | --- | --- |
| Cc1ccc(C(=O)O)o1 | 96.1% | 104% | 110% | 95.4% | 96.9% | 111% | 108% | 115% | 101% | 116% |
| C#C[C@@]1(O)[C@@H](CO)O[C@@H](n2cc(Br)c3c(N)ncnc32)[C@@H]1O | -24.9% (active) | -23.8% (active) | -1.98% (active) | -78.3% (active) | -0.297% (active) | -5.98% (active) | -78.9% (active) | 3.84% (active) | -16.5% (active) | -1.01% (active) |
| Nc1cc(N)c(S(=O)(=O)O)cc1N=Nc1cc([N+](=O)[O-])ccc1O | 98.1% | 103% | 100% | 89.4% | 102% | 109% | 103% | 93.9% | 90.5% | 90.3% |
| COc1ccc2c(c1)OC13Oc4cc(OC)ccc4C=C1CCCCC3=C2 | 80.2% | 88.8% | 93.6% | 84.7% | 86.8% | 104% | 98.2% | 80.9% | 80.6% | 99% |
| COC(=O)CCc1n(Cc2ccc3ccccc3c2)c2ccccc2[n+]1Cc1ccc2ccccc2c1 | -56.2% (active) | 42.1% | 7.8% (active) | 78.9% | -5.81% (active) | 86.8% | 8.46% (active) | 9.86% (active) | 3.6% (active) | -47.7% (active) |
| COc1cc(C(=O)Nc2cc(O)c(C/C=C(\C)CCC=C(C)C)c(O)c2)cc2c1O[C@]1(C)CC[C@@H](O)C(C)(C)[C@H]1C2 | 5.69% (active) | 31.7% | 26.5% | -31.9% (active) | 40.9% | 18.5% | -25.7% (active) | 7.08% (active) | -2.24% (active) | 1.41% (active) |
| Cc1nccc2c3ccc(OCc4cn(-c5ccc(Cl)cc5)nn4)cc3n(CC(C)C)c12 | 20.7% | 40.8% | 37.7% | 12.4% | 13.7% | 34.8% | 22.6% | 18% | -11.1% (active) | -14.8% (active) |
| CC(=O)Nc1nc2c(c(N)c1C#N)C(c1cccc(Cl)c1)C1=C(CCCC1=O)N2c1sc2c(c1C#N)CCCC2 (stereo not given) | 55.5% | 35.9% | 52.3% | 37.1% | 44.5% | 53.3% | 62.4% | 50.4% | 12.6% | 26% |
| Cc1ccc2nc3nc4ccc[nH]c4cc3c2c1 | 113% | 56.8% | 105% | 65.8% | 46.9% | 81.8% | 124% | 98.9% | 119% | 18.1% |
| Cn1c2c(c3ccc(-c4ccn[nH]4)cc3c1=O)C(=O)c1ccccc1-2 | 118% | 20.2% | 7.3% (active) | 19.2% | 71.6% | -8.82% (active) | 60% | 2.31% (active) | -1.45% (active) | 1.32% (active) |
| c1ccc(-c2n(Cc3ccc4ccccc4n3)cc[n+]2Cc2ccc3ccccc3c2)cc1 | -27% (active) | 38.4% | 4.45% (active) | 54.6% | -0.737% (active) | 63.8% | -2.66% (active) | 4.04% (active) | 2.42% (active) | -27.4% (active) |
| Cc1nn(-c2ccc(-c3ccc(OC(F)(F)F)cc3)cc2)c2nc(-c3ccccc3)nc(N)c12 | 101% | 97.7% | 92.5% | 82.4% | 89.7% | 100% | 90.2% | 88.9% | 82.4% | 55.6% |
| CC(=O)Oc1ccc(O)cc1 | 87.2% | 103% | 99.9% | 91.2% | 112% | 97.8% | 100% | 64.3% | 4.64% (active) | 87.7% |
| COc1cc2c(cc1OCCCOc1cc3c(cc1OC)C(=O)N1CC(F)(F)C[C@H]1C=N3)N=C[C@@H]1CC(F)(F)CN1C2=O | 34.7% | 49.2% | 35.8% | 30% | 11.3% | 24.7% | -66.6% (active) | -33.1% (active) | -8.82% (active) | -12.1% (active) |
| COc1ccc(NC(=O)c2sc3nc(C)c(C(C)=O)cc3c2N)cc1 | 98.5% | 97.2% | 101% | 105% | 75.2% | 95.3% | 71.1% | 92.2% | 84.9% | 84.3% |
| Nc1c(C(=O)Nc2ccccn2)sc2nc3c(cc12)CCCCC3 | 44.2% | 37.8% | 39.4% | 49% | 71.9% | 52.6% | 25.9% | 6.92% (active) | 15.5% | 8.04% (active) |
| CN1CCN(/C=C2\CC(C(=O)NCc3ccc(Cl)cc3Cl)NC2=O)CC1 (stereo not given) | 100% | 116% | 106% | 95% | 92.7% | 110% | 90.8% | 88% | 95.2% | 90.3% |
| Cc1c(Cl)cccc1NC(=O)c1sc2nc3c(cc2c1N)CCCCC3 | 48.5% | 42.2% | 44.9% | 55.2% | 65.6% | 62.5% | -3.71% (active) | 9.59% (active) | 14.4% | 12.8% |
| Cc1ccc(-c2nc(C#N)c(S(=O)(=O)N(C)CCO)o2)cc1 | 80.4% | 107% | 51% | 78.4% | 116% | 60.7% | 114% | 2.67% (active) | 7.32% (active) | 10.8% |
| CCOCc1cc(C(C)(C)C)ccc1O | 110% | 98.3% | 102% | 94.5% | 93.8% | 105% | 74.2% | 101% | 99.4% | 88.7% |
| CCOc1ccc(C2N(c3cc(OC)c(OC)c(OC)c3)C(=O)C2(F)F)cc1 (stereo not given) | 91.8% | 75.3% | 51% | 51.9% | 103% | 55.3% | 92.3% | 10.2% | 18.1% | 16.2% |
